GIRK2 act – opens human GIRK2 potassium channels. HEK293-GIRK2 thallium flux, Thallos fluorescence, MPD. calls only for hits at 25 µM. 0.05% of 63,000 active; call rule not given here
Target sequence (P48051 whole entry, looked up): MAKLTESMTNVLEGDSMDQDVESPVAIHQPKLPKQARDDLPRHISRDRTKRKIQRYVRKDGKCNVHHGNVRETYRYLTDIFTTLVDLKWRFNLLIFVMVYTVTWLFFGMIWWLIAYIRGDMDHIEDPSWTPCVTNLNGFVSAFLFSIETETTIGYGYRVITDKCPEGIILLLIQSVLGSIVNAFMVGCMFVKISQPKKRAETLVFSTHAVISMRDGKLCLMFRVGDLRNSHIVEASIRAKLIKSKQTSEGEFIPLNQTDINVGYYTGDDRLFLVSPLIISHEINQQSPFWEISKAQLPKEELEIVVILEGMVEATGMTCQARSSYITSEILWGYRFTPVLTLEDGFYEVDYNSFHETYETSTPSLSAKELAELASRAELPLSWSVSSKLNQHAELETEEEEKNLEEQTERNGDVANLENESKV
An asterisk follows results filed as active; i = inactive; + = active, no number. Only a selection was taken, and hits are over-represented in it overall.

SMILES	GIRK2 act
Cc1ccc2c(c1)N(Cc1ccccc1)N=C(C(=O)N1CCOCC1)S2(=O)=O	i
CCN(CC)c1ccc(-c2noc(CN3CCCCC3C)n2)cn1 (centres undefined)	+
COCCCn1c(C(=O)N2CCCCC2)cc2c(=O)n3cccc(C)c3nc21	i
COCCNC(=O)CSc1nc(-c2ccc(C)cc2)[nH]c1-c1ccccc1	i
COc1cc(COc2ccc3c(c2)C(=O)CC3)cc(OC)c1	i
O=C(c1nnn(-c2ccccc2Cl)c1-c1ccccn1)N1CCN(c2ncccn2)CC1	i
CCOc1ccc(NC(=O)C(=O)NCCC(O)c2cccs2)cc1 (centres undefined)	i
O=C(Nc1nc(C(=O)N2CCN(C(=O)c3ccco3)CC2)co1)c1cnccn1	i
O=C(CSc1ncccc1-c1nc2ccccc2[nH]1)NCC1CCCO1 (centres undefined)	i
COCCSc1nc2c(c(=O)n(Cc3ccc(Cl)cc3)c(=O)n2C)n1C	i
CS(=O)(=O)c1ccc2nc(N(Cc3ccco3)C(=O)c3ccc(Br)s3)sc2c1	i
Cc1cc(C(=O)N=c2sc3cc(F)ccc3n2C)on1	i
O=C(Cn1ccc2ccccc21)Nc1cc(N2CCN(Cc3ccccc3)CC2)ncn1	i
Cc1ccc(-c2cc3c(=O)n(Cc4nc(-c5cccs5)no4)ncn3n2)c(C)c1	i
COC(=O)N1CCc2ccc(F)cc2C1C(=O)Nc1cccc(C)n1 (centres undefined)	i
COCCCNC(=O)CSc1nc(-c2cccc(F)c2)[nH]c1-c1ccccc1	+
CCOc1ccc2ccccc2c1C(=O)Nc1ccc(-n2nnc(C(=O)N(C)C)n2)cc1	i
O=C(NCCCS(=O)(=O)N1CCN(c2ncccn2)CC1)C(c1ccccc1)c1ccccc1	i
COc1ccc(-c2nc(SCC(=O)NCC3CCCO3)c(-c3ccc(C)cc3)[nH]2)cc1OC (centres undefined)	i
O=C(CN1CC(c2nc(C3CC3)no2)C1)Nc1ccc2c(c1)OCO2	i
COc1nn(C)cc1C(=O)Nc1nnc(SCC(=O)Nc2ccc(OC(F)(F)F)cc2)s1	i
COc1ccccc1-n1nnc(C(=O)NCC2COCCO2)c1-c1ccccn1 (centres undefined)	i
CCOC(=O)C1=C(C)N=c2s/c(=C/c3cn(C)nc3C)c(=O)n2C1c1ccc(OC)cc1 (centres undefined)	i
COc1ccccc1CCC(=O)NC1(c2nc(C)no2)CCCCC1	i
Cc1ccccc1-n1nnc(C(=O)Nc2cccc(C(C)C)c2)c1-c1ccncc1	+
SMILES	GIRK2 act
O=C(CSc1ncc(CO)n1Cc1ccc(Cl)cc1)NCc1ccco1	i
CCOC(=O)Cn1c(=O)c2c(nc3n(-c4ccccc4OC)c(-c4ccccc4)cn23)n(C)c1=O	i
CCOc1ccc(-c2cc(C(=O)N3CCC(NC(=O)c4ccc(C)cc4)CC3)[nH]n2)cc1	i
COc1cccc(C2=C(c3c(C)n(C)c4ccccc34)C(=O)NC2=O)c1	i
O=C(c1ccc(Br)o1)N1CCN(Cc2nnnn2-c2ccc(F)cc2)CC1	i
O=C(Cn1ccc2ccccc21)NC1CCN(Cc2ccccc2)CC1	+
CCN(CC)c1ccc(-c2noc(CN3CCN(c4ccccc4Cl)CC3)n2)cn1	i
Cc1csc(-c2cc3ccc(OC(=O)N4CCOCC4)cc3oc2=O)n1	i
COc1ccc(-n2ccn(CC(=O)Nc3c(C)cc(C)cc3C)c(=O)c2=O)cc1	i
O=C(Cn1cccc(-c2nc(C3CC3)no2)c1=O)c1ccccc1Cl	i
O=C(CSc1ccc(F)cc1)NCc1ccsc1	i
COc1ccccc1OCC(=O)Nc1cc(N2CCCCC2)ncn1	i
COc1ccc(C2CCN(C(=O)c3ccc4c(c3)OCO4)C2)cc1 (centres undefined)	i
O=C(NC1CCN(Cc2ccccc2)CC1)C1CCCN(c2ncnc3c2oc2ccccc23)C1 (centres undefined)	i
COc1ccc(CNC(=O)c2cnc(OC)nc2)cc1	i
Cc1cccc(Nc2c(C(=O)N3CCCC3)cnc3nc(C)ccc23)c1	i
COc1cccc(CNC(=O)c2nnn(-c3ccccc3Cl)c2-c2ccncc2)c1	i
COc1ccc(OC)c2sc(N(CCCn3ccnc3)C(=O)Cc3ccccc3)nc12	i
Cc1cc(=O)[nH]c(-n2nc(-c3ccco3)cc2NC(=O)c2ccc(F)c(F)c2)n1	i
CCn1cc(/C=c2/sc3n(c2=O)C(c2ccccc2)C(C(=O)Nc2ccccc2C)=C(C)N=3)c(C)n1 (centres undefined)	i
O=C(Nc1ccc2c(c1)OCCO2)c1nnn(-c2ccccc2Cl)c1-c1ccccn1	+
Cn1nnn(-c2ccc(NC(=O)c3ccccc3Br)cc2)c1=O	i
Cc1cn2c3c(=O)n(CCN4CCOCC4)c(=O)n(C)c3nc2n1-c1ccccc1N	i
CC(C)c1cc(=O)n(CC(=O)Nc2cc(N3CCCC3)ncn2)cn1	i
O=C(/C=C/c1ccccc1F)c1cc([N+](=O)[O-])ccc1O	i
Cc1ccc(-c2ccc3nn(CC(=O)Nc4c(C)cccc4C)c(=O)n3n2)cc1C	i
CCOC(=O)c1cn(CC(=O)Nc2ccc(F)c(C)c2)c2nc(C)ccc2c1=O	i
O=C(CCc1csc(NC(=O)c2ccc[nH]c2=O)n1)NCCc1c[nH]c2ccccc12	i
